This passage reports outcome and AC50 results from PubChem BioAssay (EPA / NIEHS).

Values joined by “and” are separate entries in the source; they are usually repeats but may differ in a detail not shown here. Identical values can stand only once. Inconclusive results are not listed. More than one record can exist for a structure, and the calls need not agree. Active and inactive are the calls of the source. The calls were made as follows: active = hit-call score of the fitted dose curve at least 0.9, where 1 is the maximum; inconclusive = response in the unintended direction; inactive = score below 0.9.

The nature of test [1]: LTEA_HepaRG_LDH_cytotoxicity: Cytotoxicity Assessment in the Life Technologies and Expression Analysis (LTEA) Assay (AID 2283563).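 As to AC50: LDH activity released into spent culture medium as a marker of cell death.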 In a few lines: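 Human HepaRG hepatic cells are treated with test chemicals for 48 h at up to 100 uM in 0.5% DMSO. Cytotoxicity is scored from medium LDH against the vehicle control.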
The nature of test [2]: ATG_XTT_Cytotoxicity: Cytotoxicity Assessment in the Attagene TRANS-FACTORIAL HepG2 Assay (AID 2283584).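 As to AC50: XTT signal for cell number as viability in transfected HepG2 cells; cells exposed to compound for 24 h before reading; active means loss of viability signal versus DMSO baseline.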 In a few lines:
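Transfect HepG2 with GAL4-UAS reporter units, dose compound, incubate 24 h, then measure viable cell number by XTT. Fit concentration response against DMSO baseline.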

Test [3] can be described thus: TOX21_p53_BLA_p2_viability: Viability Assessment in the Tox21 HCT-116 p53 Agonism Beta-lactamase Assay, Phase 2 (AID 2283591).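 Also: compound exposure lasted 16 h at 37 °C; actives lower the ATP signal meaning cytotoxicity.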 In a few lines: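 Cytotoxicity readout: CellTiter-Glo ATP luminescence, 30 min at room temperature, after the beta-lactamase read. Cells were HCT116 exposed 16 h at 37C to compounds pin-transferred at 217-fold dilution from DMSO stocks.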
The target in test [4] is Cellular tumor antigen p53 (Homo sapiens) (UniProt P04637). Kind of test: TOX21_p53_BLA_p2_ratio: Tox21 HCT-116 p53 Agonism Beta-lactamase Assay, Ratio, Phase 2 (AID 2283592). In a few lines: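 Cleaved-to-uncleaved substrate ratio (460 vs 530 nm) measured in HCT116 cells with an inducible beta-lactamase reporter linked to p53 activity. Compounds incubated 16 h at 37C before 2 h room-temperature CCF4-AM loading.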

The nature of test [5]: TOX21_p53_BLA_p3_viability: Viability Assessment in the Tox21 HCT-116 p53 Agonism Beta-lactamase Assay, Phase 3 (AID 2283593).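 Also: cells exposed to compound for 16 h before reading.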 The essentials:
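Cellular ATP was quantified by CellTiter-Glo luminescence, read after 30 min at room temperature. Beforehand, HCT116 cells (4000/well) received compound 5 h post-seeding, 217-fold diluted from DMSO, then incubated 16 h at 37C.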

Test [6] deals with Cellular tumor antigen p53 (Homo sapiens) (UniProt P04637). Kind of test: TOX21_p53_BLA_p3_ratio: Tox21 HCT-116 p53 Agonism Beta-lactamase Assay, Ratio, Phase 3 (AID 2283596). In a few lines:
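Cells were seeded at 4000/well, rested 5 h at 37C, then dosed with DMSO compound solutions (217-fold dilution) for 16 h. CCF4-AM substrate was loaded for 2 h at room temperature, and the 460/530 nm emission ratio was fitted for gain of signal versus DMSO.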

Test [7] in a line: TOX21_p53_BLA_p4_viability: Viability Assessment in the Tox21 HCT-116 p53 Agonism Beta-lactamase Assay, Phase 4 (AID 2283597).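 Also: hits lower the luminescence signal meaning cytotoxicity.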 The essentials:
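Viability is taken as cellular ATP: after 16 h compound exposure of HCT116 cells and a 2 h room-temperature CCF4-AM substrate step, CellTiter-Glo reagent is added and luminescence is measured 30 min later.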

Test [8] concerns the target Cellular tumor antigen p53 (Homo sapiens) (UniProt P04637). Nature of the test: TOX21_p53_BLA_p5_ratio: Tox21 HCT-116 p53 Agonism Beta-lactamase Assay, Ratio, Phase 5 (AID 2283599). In a few lines:
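Beta-lactamase reporter ratio (blue 460 nm over green 530 nm, 405 nm excitation) after 2 h CCF4-AM loading, in HCT-116 cells exposed 16 h at 37 C to compounds pinned at 217-fold dilution. Increases relative to DMSO baseline scored.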

Test [9] is described as follows: TOX21_p53_BLA_p5_viability: Viability Assessment in the Tox21 HCT-116 p53 Agonism Beta-lactamase Assay, Phase 5 (AID 2283600). In a few lines: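 Viability is taken from cellular ATP content, measured by luciferase luminescence in the same wells after the beta-lactamase ratio read. Cells are seeded at 4000 per well and exposed to DMSO-dissolved compounds, diluted 217-fold, for 16 h.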

The target in test [10] is Cellular tumor antigen p53 (Homo sapiens) (UniProt P04637). Nature of the test: TOX21_p53_BLA_p4_ratio: Tox21 HCT-116 p53 Agonism Beta-lactamase Assay, Ratio, Phase 4 (AID 2283601). In a few lines:
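Signal is the blue/green (460nm/530nm) ratio of cleaved versus uncleaved CCF4-AM substrate, read after 2 h substrate loading. Cells were HCT116 carrying the p53-responsive beta-lactamase reporter, dosed 16 h at 37C, 5% CO2; CellTiter-Glo measured in parallel.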

Test [11] is described as follows: Tanguay_ZF_120hpf_MORT_legacy: (Legacy) Oregon State University Tanguay Lab 120 Hour Post-fertilization zebrafish Assay for Mortality (AID 2283633).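 As to AC50: fitted as increase in binary mortality versus DMSO negative control.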 The essentials: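 Mortality endpoint from a multiplexed whole-embryo zebrafish screen. Dechorionated wild-type embryos received compound at 6 hpf and remained under static exposure at 28C until 120 hpf, with death noted as a present/absent call.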

Test [12] in a line: Tanguay_ZF_120hpf_YSE_legacy: (Legacy) Oregon State University Tanguay Lab 120 Hour Post-fertilization zebrafish Assay for Yolk Sac Edema (AID 2283634).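 As to AC50: actives raise the incidence of yolk sac edema above the DMSO baseline.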 In a few lines: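 Readout: presence or absence of yolk sac edema at 120 hpf, fitted upward against DMSO controls. Exposure ran statically from 6 hpf in dechorionated embryos kept at 28C.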
Test [13] in a line: Tanguay_ZF_120hpf_AXIS_legacy: (Legacy) Oregon State University Tanguay Lab 120 Hour Post-fertilization zebrafish Assay for Body Axis Malformation (AID 2283635).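 As to AC50: potency for an increased fraction of larvae scored with body axis malformation.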 The essentials:
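Static 6–120 hpf chemical exposure of dechorionated wild-type 5D zebrafish, one per well at 28C; morphology endpoint scored binary at 120 hpf relative to DMSO control.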

Test [14] is described as follows: Tanguay_ZF_120hpf_EYE_legacy: (Legacy) Oregon State University Tanguay Lab 120 Hour Post-fertilization zebrafish Assay for Eye Malformation (AID 2283636).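 Also: binary presence or absence of eye malformation scored by brightfield in 120 hpf larvae.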 The essentials:
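Binary brightfield scoring of eye defects at 120 hpf after static exposure from 6 hpf of single pronase-dechorionated wild-type embryos (28C, 0.64% DMSO). Non-mortality endpoints omitted where embryos died; fit vs DMSO.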

Test [15] can be described thus: Tanguay_ZF_120hpf_SNOU_legacy: (Legacy) Oregon State University Tanguay Lab 120 Hour Post-fertilization zebrafish Assay for Snout Malformation (AID 2283637). The essentials:
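Binary snout-malformation call at 120 hpf in wild-type 5D embryos, chorion removed by pronase, under static exposure from 6 hpf at 28C (0.64% DMSO). Embryos dying by 24 or 120 hpf excluded.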

A short description of test [16]: Tanguay_ZF_120hpf_JAW_legacy: (Legacy) Oregon State University Tanguay Lab 120 Hour Post-fertilization zebrafish Assay for Jaw Malformation (AID 2283638).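 As to AC50: active means more embryos with jaw malformation than DMSO controls.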 The essentials:
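Static waterborne exposure of dechorionated wild-type (Tropical 5D) zebrafish from 6 to 120 hpf at 28C, 0.64% DMSO vehicle; 5uM trimethyltin chloride served as positive control. Jaw morphology recorded as binary at 120 hpf.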

The nature of test [17]: Tanguay_ZF_120hpf_OTIC_legacy: (Legacy) Oregon State University Tanguay Lab 120 Hour Post-fertilization zebrafish Assay for Otic Vesicle Malformation (AID 2283639). The essentials:
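Statically exposed wild-type 5D zebrafish embryos, kept sealed and dark at 28C through 120 hours post fertilization, were examined by brightfield microscopy for otic vesicle defects. Responses were recorded as present or absent and analysed relative to DMSO.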

The nature of test [18]: Tanguay_ZF_120hpf_PE_legacy: (Legacy) Oregon State University Tanguay Lab 120 Hour Post-fertilization zebrafish Assay for Pericardial Edema (AID 2283640).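 As to AC50: potency for increased incidence of pericardial edema versus DMSO baseline.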 In a few lines: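 Read-out is the presence or absence of pericardial edema at 120 hpf under brightfield, with gain of signal fitted against DMSO controls. Larvae (5D wild-type) were statically exposed at 28C with 0.64% final DMSO.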

A short description of test [19]: Tanguay_ZF_120hpf_BRAI_legacy: (Legacy) Oregon State University Tanguay Lab 120 Hour Post-fertilization zebrafish Assay for Brain Malformation (AID 2283641). In a few lines:
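Brain malformation in Tropical 5D zebrafish was recorded as a binary endpoint after static compound exposure from early development to 120 hpf at 28C. Activity was analysed against DMSO as negative control.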

Test [20] is described as follows: Tanguay_ZF_120hpf_SOMI_legacy: (Legacy) Oregon State University Tanguay Lab 120 Hour Post-fertilization zebrafish Assay for Somite Malformation (AID 2283647). The essentials: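 5D WT zebrafish; chorion removed 4 hpf; 1 embryo/well from 6 hpf; static exposure to 120 hpf, 28C, 0.64% DMSO final. Endpoint: somite malformation, binary, brightfield. Mortality excluded.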

Cellular tumor antigen p53 (Homo sapiens), sequence (P04637 whole entry, looked up): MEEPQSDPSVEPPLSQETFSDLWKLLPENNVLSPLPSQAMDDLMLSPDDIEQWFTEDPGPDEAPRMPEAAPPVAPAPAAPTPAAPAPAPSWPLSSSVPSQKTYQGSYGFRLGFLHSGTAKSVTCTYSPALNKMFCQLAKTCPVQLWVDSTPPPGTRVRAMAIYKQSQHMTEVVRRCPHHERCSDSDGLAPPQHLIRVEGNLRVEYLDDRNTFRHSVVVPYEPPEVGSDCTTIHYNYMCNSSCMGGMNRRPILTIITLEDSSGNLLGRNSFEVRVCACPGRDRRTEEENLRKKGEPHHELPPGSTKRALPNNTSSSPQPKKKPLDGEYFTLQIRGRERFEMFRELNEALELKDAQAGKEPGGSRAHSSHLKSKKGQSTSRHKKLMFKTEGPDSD

As a reminder, the AC50 is the concentration giving half of the maximal activity seen. As for `CCCCCCCCCCCCN1CCCC1=O`, the compound was called inactive in [1], in test [3], in [4], in [7], in test [10] and in test [13]. In addition, the outcome in test [14], in test [15], in test [17], in test [19] and in test [20] was inactive. In addition, the AC50 is 155 µM (active) in test [2]; 69.8 µM (active) in test [5]; 67.1 µM (active) in [6]; 63.2 µM (active) in [8]; 45.3 µM (active) in test [9]; 27.6 µM (active) in test [11]. The values for the half-maximal activity concentration (AC50) in test [12], in test [16] and in [18] were 47.3 µM (active), 46.6 µM (active) and 35.8 µM (active), respectively.
As to `Oc1cc2ccccc2c2ccccc12`, in [1], the call was inactive. The AC50 in test [2] was 16.6 µM (active) and 16.3 µM (active); in [3], 15.2 µM (active); in [4] it was 46.1 µM (active); in test [5], 14.5 µM (active); in test [6], 13.6 µM (active); in test [7], 12.2 µM (active). For the same compound, the concentration at half-maximal activity (AC50) in test [8] was 11.6 µM (active); in [9], 13.3 µM (active); in test [10] it was 20.4 µM (active); in [11], 14 µM (active); in test [12], 38.3 µM (active); in [13], 10.4 µM (active). In addition, the AC50 is 40 µM (active) in test [14]; 14.3 µM (active) in test [15]; 9.87 µM (active) in [16]; 10.8 µM (active) in [17]; 31.9 µM (active) in [18]; 36.2 µM (active) in [19]. Moreover, the concentration at half-maximal activity (AC50) in [20] is 12.4 µM (active).
On to `COC(=O)CCCCC(=O)OC`, for which the result in test [1], in test [2], in test [3], in [4], in test [5] and in test [6] was inactive. The outcome in test [7], in test [8], in test [9], in test [10], in test [11] and in test [13] was inactive. In addition, the compound was called inactive in test [14], in test [15], in test [16], in test [17], in test [18] and in test [19]. For the same compound, the result in test [20] was inactive.
For the compound `CC#C[C@]1(O)CC[C@H]2[C@@H]3CCC4=CC(=O)CCC4=C3[C@@H](c3ccc(N(C)C)cc3)C[C@@]21C`, the AC50 in test [1] was 11.5 µM (active); in test [4], 45.2 µM (active) and 19.9 µM (active); in test [6] it was 20.1 µM (active); in test [8], 72.6 µM (active) and 22 µM (active); in test [10], 65.8 µM (active) and 20.7 µM (active); in [12], 73.3 µM (active). The results for the concentration at half-maximal activity (AC50) in test [13] and in [18] were 82.8 µM (active) and 73.3 µM (active), respectively. Further, the compound was called inactive in test [2], in test [3], in test [5], in test [6], in test [7] and in test [9]. The result in test [11], in test [14], in test [15], in [16] and in test [20] was inactive.
Take `C=C(C)C(=O)OCCC(F)(F)C(F)(F)C(F)(F)C(F)(F)C(F)(F)C(F)(F)F`: the compound was called inactive in test [1], in [2], in test [4], in [5], in test [6] and in [7]. The result in [8], in [10], in test [11], in test [12], in [13] and in test [14] was inactive. Also, the result in test [15], in [17] and in test [18] was inactive.
For `CCCOC(=O)c1ccc(O)cc1`, the compound was called inactive in test [1], in [2], in test [3], in test [4], in [5] and in test [6]. For the same compound, the compound was classed as inactive in [7], in [8], in test [9], in test [10], in test [11] and in [14]. The AC50 is 35 µM (active) in test [12]; 46.4 µM (active) in test [13]; 39.3 µM (active) in test [15]; 10 µM (active) in test [16]; 40 µM (active) in [17]; 11 µM (active) in [18]. In addition, the half-maximal activity concentration (AC50) in [19] is 41.4 µM (active); in test [20], 33.3 µM (active).
